Pf Dd2 growth = blocks in vitro growth of P. falciparum Dd2; P. falciparum Dd2 growth, SYBR Green, 72 h; Potency, µM (highest dose often 28.9 µM), without a hit: at the highest dose activity, negative = inhibition, hits mostly inhibitors; hit rate 4.3% among 120,000; AID 1347417; active = well fitted inhibition curve with a large enough effect;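 also: plate controls were DMSO vehicle for no effect and reference drug for full effect; nearly all actives have a fitted effect of over 65% in size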
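Infected erythrocytes (Dd2, 0.3% parasitemia, 2.5% hematocrit final) are added to compound in RPMI-1640/Albumax II medium, grown 72 h at 37C in low oxygen, then lysed with saponin/Triton-X containing SYBR Green and read by fluorescence.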
* marks the source's active call; other numbers are inactive results; i = inactive; [ ] = another dose, or the depositor's remark. The full list was thinned out, with hits kept by preference. Potency is read from the fitted curve at half-maximal effect.

SMILES | Pf Dd2 growth
CC(C)c1nc(C(=O)N2CCC(CCC(=O)Nc3ccc4c(c3)OCCO4)CC2)cs1 | i
COc1ccc2[nH]cc(CCNC(=O)Nc3cccc(F)c3)c2c1 | 4.2%
COC[C@]1(O)CCN(C(=O)c2csc(C)c2)CC1(C)C | 5.9%
CCC(=O)NCC12CCCC=C1NC(=O)CC2 (configuration not stated) | 37.6%
O=C(Nc1ccc2c(N3CCCCC3)ncnc2c1)c1ccc(F)cc1 | 3.16µM*
Cn1c(C(=O)N2CCCC(C(=O)N3CCN(c4ccccc4)CC3)C2)cc2sccc21 (configuration not stated) | -3.2%
COc1ccc(-c2noc(CC3CCN(C(=O)c4ccc(C)nc4)CC3)n2)cc1 | i
COc1ccc(CNC(=O)NC2CCc3n[nH]c(=O)n3CC2)cc1 (configuration not stated) | i
O=C(O)COc1ccc(-c2nccc3c2C(=O)N(Cc2c[nH]c4ccccc24)CC(COc2ccccc2)O3)cc1 (configuration not stated) | i
COc1cccc(-c2cc(-c3nc(C4CC(=O)N(C5CCCCC5)C4)no3)[nH]n2)c1 (configuration not stated) | 5.01µM*
COc1cccc(N2C(=O)NC(=NC3CCCCC3)C23CCCN(C(=O)c2ccc(C(F)(F)F)cc2)C3)c1 (configuration not stated) | 2.4%
Cn1ncc2c(-c3ccc([S+](C)(=O)[O-])cc3)cc(C(=O)N3CCCC3)nc21 | -24.3%
CN(C)Cc1nnc(C2CC(NC(=O)C3(C#N)CCOCC3)C2)n1C (configuration not stated) | -0.5%
Cc1ccc(C(=O)N[C@@H](Cc2ccccc2)C(=O)N2CCCOCCNC(=O)CC2)s1 | -19.8%
Cc1ccc(NC(=O)c2cn(-c3ccccc3)nc2-c2ccccc2)cc1 | -27.9%
CCc1cc(=O)n(CC(=O)Nc2ccccc2)c(-c2ccccc2)n1 | -3.1%
COc1ccc(NC(=O)N2c3ccccc3CC2c2nc(C(C)C)no2)c(OC)c1 (configuration not stated) | -8.6%[5.79 µM]
CC(CCc1ccccc1)NC(=O)Cn1cccc1-c1nc(-c2ccccc2)no1 (configuration not stated) | 3.1%
CCOc1ccc(-c2ccnc(N3CCNC(C)C3)n2)cc1C(=O)O (configuration not stated) | 14.7%
COc1ccc(-c2nn3c(-c4ccccc4C)nnc3c3ccccc23)cc1 | 11.2µM*
COc1ccc(C(=O)Nc2ccc3c(N4CCOCC4)ncnc3c2)c(C)c1 | i
O=C1[C@@H]2C[C@@H](CN2C(=O)c2ccccc2)Oc2ccccc2N1CC1CC1 | 5.3%[44.1 µM]
COc1ccc(CN2CCC[C@H]2c2nc(-c3ccc(-n4ccnc4)nc3)no2)c(OC)c1OC | 10µM*
CC(=O)Nc1ccc(NC(=O)CC2Sc3ccccc3NC2=O)cc1 (configuration not stated) | 16.0%
COCCN1C(=O)c2[nH]nc(-c3c(C)cc(C)cc3O)c2C1c1cccc(O)c1 (configuration not stated) | -7.7%
SMILES | Pf Dd2 growth
COc1ccc(C(=O)Nc2ccc(-c3nnc4n3CCCCC4)cc2)cc1OC | -13.5%
NCc1ccccc1Oc1ccc(F)c(Cl)c1 | 11.2µM*
CCc1nc(-c2c3n(c(=O)n(CC(=O)Nc4cc(C)on4)c2=O)CCCC3)no1 | 44.1%
O=C(c1cccnn1)N1CC(F)(F)C[C@H]1c1nc(C2CC2)no1 | 11.3%
O=C(Nc1cccc(Cl)c1)N1CC2CCCN2c2ccccc21 (configuration not stated) | 8.91µM*
CC(C)NC(=O)c1nc(-c2cccnc2)c2cnccn12 | i
COc1ccc(-c2nc(CSCC(=O)N3CCN(c4cc(Cl)ccc4C)CC3)c(C)o2)cc1 | i
COc1cccc(NC(=O)Cn2c(=O)n(Cc3ccc(F)cc3)c(=O)c3sc4ccccc4c32)c1 | -25.4%
COC[C@@H]1CN(C(=O)c2ncccc2C)C[C@H]1c1nc(C2CC2)no1 | 10.6%
Cc1ccc(-n2ncc(C(=O)NCc3ccco3)c2C2CCN(C(=O)OC(C)(C)C)CC2)cc1C | 11.2µM*
CN(Cc1cccnc1)Cc1nc(C2(O)CCN(C(=O)c3ccc(F)cc3)CC2)cs1 | -3.1%
COc1cccc(NC(=O)Cn2c(C)ccc(NC(=O)Nc3ccc(C)cc3)c2=O)c1 | -23.7%
O=C(c1ccnnc1)N1C[C@@H](COCC2CC2)[C@H](c2ccccn2)C1 | 20.1%
CCCCNC(=O)C1CCN(Cc2nc(-c3ccc(OC)c(OC)c3)oc2C)CC1 | -4.2%
O=[N+]([O-])c1cccc(-c2noc([C@@H]3C[C@@H](O)CN3CC3CCCCC3)n2)c1 | i
Cc1cccc(C(=O)N2CCC3(CCCCO3)CC2)c1 | i
COc1ccc(OC(=O)N2CCC(Oc3ccc4c(cnn4CCC(=O)O)c3)CC2)cc1 | -19.2%[44.1 µM]
O=C(N[C@@H]1CN(Cc2ccc(Cl)c(F)c2)C[C@H]1CO)C1CCC1 | -27.0%
CN(C)Cc1ccc(-c2cc3c(ccn3Cc3ccncc3)c(N3CCOCC3)n2)cc1 | 11.2µM*
COc1ccc(-c2cn3c(n2)sc2cc(C(=O)NCc4ccccc4)ccc23)cc1 | 16.1%
Cc1noc(C)c1CC(=O)N1CCC(OCCOc2ccc(F)cc2)CC1 | 37.3%
COc1ccc(C(=O)N2CCc3nc(C)nc(-c4ccc(Cl)cc4)c3CC2)cc1 | i
COc1ccc(-c2nn(-c3ccccc3)cc2CN2CCN3CCCC3C2)c(F)c1 (configuration not stated) | 7.08µM*
COc1ccc(C(=O)NC2CCN(C(=O)N3CC4CC(C3)[C@H]3CCCC(=O)N3C4)CC2)cn1 (some centres not stated) | i
COCCNc1ncccc1-c1noc([C@@H]2CCCN2C2CCC2)n1 | -18.4%[44.1 µM]
SMILES | Pf Dd2 growth
O=C(c1ccccn1)N1CCC(N(Cc2cccnc2)C2CCOCC2)CC1 | i
COc1ccc(-c2noc(C(=O)O)c2[C@@H](C)NC(=O)c2cc(C)n(C)n2)cc1 | 3.16µM*
COc1cccc(-c2cccc(COc3cnc4c(ccn4CC(=O)O)c3)c2)c1F | i
COCCCNC(=O)c1[nH]c2cc(OC)ccc2c1Sc1ccc(C)cc1 | 25.0%
CC1=C[C@@H](CNC(=O)CC(C)(C)CC(=O)O)[C@H](C(C)C)C[C@H]1Cc1nc2ccc(F)cc2[nH]1 | i
CCNC(=O)c1ccc(CSc2nc3ccncc3n2Cc2ccc(F)cc2)cc1 | 7.94µM*
O[C@H]1CCCC[C@@H]1NC1CCN(c2nc3ccc(Cl)cc3s2)CC1 | 3.98µM*
COc1ccc(CNC(=O)C2CN(S(=O)(=O)C3CC3)CC23CCCCC3)c(OC)c1 (configuration not stated) | -17.8%
CN(CCc1ccccn1)C(=O)CCC[C@@H]1[C@H]2CCCN3CCC[C@@H](CN1C(=O)c1ccccc1)[C@@H]23 | i
Cc1ccccc1NC(=O)Cn1cc(C(=O)c2ccco2)c2ccccc21 | -4.8%
O=C(NCc1ccccn1)c1csc(N2CCN(c3ccccc3)CC2)n1 | i
NC(=O)CCNC(=O)C1=C[C@@H](NC(=O)c2cccc(F)c2)[C@@H](O)[C@H](O)C1 | -11.0%[44.1 µM]
O=C([C@@H]1Cc2nc[nH]c2CN1Cc1ccc(Cl)cc1)N1CCOCC1 | i
Cc1cc(C(=O)N2CCN(C(=O)N3CC4CC(C3)[C@H]3CCCC(=O)N3C4)CC2)n(C)n1 (some centres not stated) | 18.2%
Cc1ccc(CN2CCC(CNC(=O)Nc3ccc(C)c(C)c3)C2)cc1 (configuration not stated) | -5.1%
COc1ccc(CN2C(=O)CO[C@H]3CN(CC4CC4)C[C@H]32)cc1 | i
CCN(CC)c1ccc(-n2nc3cc(C)c(NC(=O)c4ccccc4F)cc3n2)cc1 | 1.41µM*
CCc1ccc(NC(=O)C(C)C2CCOCC2)cc1 (configuration not stated) | 43.9%
CC1(C)CN(C(=O)C2CCN(C(=O)C3CCCC3)CC2)CC1(C)O (configuration not stated) | 10.5%
O=C1CCCCC(CNC(=O)c2n[nH]c(=O)c3ccccc23)N1 (configuration not stated) | -23.8%

Screening results from PubChem BioAssay.
